# Results taken from PubChem BioAssay.
# Columns and labels:
# [1] = tested on: Human papillomavirus type 1a protein E7 (residues 44-93); test: HPV1a E7 fragment binders on microarrays, primary screen, biochemical, small-molecule microarray, residues 44-93, 635 nm fluorescence (AID 1108); conditions: small-molecule microarray binding, fluorescence 635 nm; higher = more signal;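 further: E7 fragment applied at 1 µg/mL in TBST for 1 h at 4 C; score combines spot fluorescence with its signal to noise ratio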
# [2] = modulators of HCV replicon luciferase signal, primary screen, HCV replication inhibitor project, Huh7 cells, luciferase reporter (AID 1109); conditions: 48 h, higher = more signal;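 further: huh7 hepatoma cells harbouring a luciferase neomycin HCV replicon reporter; luciferase luminescence as measure of HCV replicon replication; test concentration not given here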
# [3] = target: Left-right determination factor 2 (Homo sapiens) (UniProt O00292); test: LEFTY2 binders on small-molecule microarrays, primary screen, biochemical, small-molecule microarray, 635 nm fluorescence scan (AID 1110); conditions: LEFTY2 binding, higher = more signal
# [4] = target: Calmodulin-1 (Homo sapiens) (UniProt P0DP23); test: CALM1 binders on microarrays, EGTA buffer, profiling panel, biochemical, small-molecule microarray, Cy5-labelled CALM1 (AID 1111); conditions: Cy5-CALM1 binding fluorescence, higher = more signal;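 further: labelled calmodulin applied in Tris saline Tween buffer holding calcium plus EGTA and DTT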
# [5] = target: Calmodulin-1 (Homo sapiens) (UniProt P0DP23); test: calcium-bound CALM1 binders on microarrays, profiling panel, artefact control for SMM control-protein annotation, biochemical, small-molecule microarray, Cy5-labelled CALM1, plus calcium (AID 1112); conditions: Cy5-CALM1 binding fluorescence, higher = more signal;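 further: score merges spot fluorescence with signal to noise from triplicate slides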
# [6] = small-molecule microarray binders of probe aWnt5a, primary screen, biochemical, biotinylated probe, 635/667 nm fluorescence (AID 1113); conditions: higher = more signal;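 further: score merges 667 nm fluorescence intensity with signal-to-noise per printed feature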
# [7] = small-molecule microarray binders of probe aShh, primary screen, biochemical, biotinylated probe, 635/667 nm fluorescence (AID 1114); conditions: higher = more signal;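 further: probe is biotin-labelled aShh protein from a stem cell growth factor screen; measures binding of labelled protein to compounds printed on the slide; score merges feature fluorescence at 667 nm with signal-to-noise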
# [8] = small-molecule microarray binders of probe aNog, primary screen, biochemical, biotinylated probe, 635/667 nm fluorescence (AID 1115); conditions: higher = more signal;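 further: probe is biotinylated aNog protein used at 0.15 µg/mL for 1 h at 4 C; z-score combines 667 nm fluorescence of each spot with its signal to noise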
# [9] = target: Torsin-1A-interacting protein 1 (Homo sapiens) (UniProt Q5JTV8); test: LAP1 binders from COS7 cell lysate, primary screen, small-molecule microarray, 635/667 nm fluorescence (AID 1116); conditions: COS7-hLAP1 lysate binding, 635 nm fluorescence, higher = more signal
# [10] = target: Alpha-bungarotoxin (Bungarus multicinctus) (UniProt P60615); test: alpha-bungarotoxin binders on microarray, profiling panel, artefact control for SMM control protein annotation, biochemical, small-molecule microarray, Alexa647 label, 635/667 nm fluorescence (AID 1117); conditions: alpha-BTX-A647 binding fluorescence, higher = more signal
# Alpha-bungarotoxin (Bungarus multicinctus), sequence (P60615 whole entry, looked up): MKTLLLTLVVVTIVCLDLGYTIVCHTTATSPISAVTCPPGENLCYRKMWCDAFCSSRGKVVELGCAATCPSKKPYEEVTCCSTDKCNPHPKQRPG
# Left-right determination factor 2 (Homo sapiens), sequence (O00292 whole entry, looked up): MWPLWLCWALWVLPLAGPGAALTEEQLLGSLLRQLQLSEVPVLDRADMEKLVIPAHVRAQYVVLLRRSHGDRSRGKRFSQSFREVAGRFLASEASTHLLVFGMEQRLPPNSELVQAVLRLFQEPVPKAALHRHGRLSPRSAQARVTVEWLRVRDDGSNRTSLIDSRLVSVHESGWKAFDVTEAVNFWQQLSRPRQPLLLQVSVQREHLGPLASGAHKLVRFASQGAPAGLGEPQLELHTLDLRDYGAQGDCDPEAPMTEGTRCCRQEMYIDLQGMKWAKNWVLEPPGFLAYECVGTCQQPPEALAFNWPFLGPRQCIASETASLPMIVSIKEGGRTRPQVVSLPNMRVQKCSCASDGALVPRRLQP
# Torsin-1A-interacting protein 1 (Homo sapiens), sequence (Q5JTV8 whole entry, looked up): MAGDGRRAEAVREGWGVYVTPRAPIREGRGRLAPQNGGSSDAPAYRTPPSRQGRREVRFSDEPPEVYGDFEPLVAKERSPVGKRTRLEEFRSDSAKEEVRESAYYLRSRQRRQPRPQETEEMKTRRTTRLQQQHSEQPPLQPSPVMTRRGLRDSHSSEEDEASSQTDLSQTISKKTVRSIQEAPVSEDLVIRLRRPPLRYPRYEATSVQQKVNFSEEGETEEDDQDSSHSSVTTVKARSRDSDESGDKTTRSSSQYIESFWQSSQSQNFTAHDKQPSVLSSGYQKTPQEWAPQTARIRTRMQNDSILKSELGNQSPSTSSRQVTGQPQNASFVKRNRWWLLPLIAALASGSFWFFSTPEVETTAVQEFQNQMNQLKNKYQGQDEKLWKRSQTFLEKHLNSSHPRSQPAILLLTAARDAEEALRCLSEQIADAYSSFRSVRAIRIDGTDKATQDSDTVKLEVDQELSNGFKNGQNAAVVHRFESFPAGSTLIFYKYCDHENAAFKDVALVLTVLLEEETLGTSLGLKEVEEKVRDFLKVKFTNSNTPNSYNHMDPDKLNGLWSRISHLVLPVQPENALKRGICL
Structure (SMILES),composite z-score [1],z-score [2],composite z-score [3],composite z-score [4],composite z-score [5],composite z-score [6],composite z-score [7],composite z-score [8],composite z-score [9],composite z-score [10]
C=CCNC(=O)[C@H]1[C@@H]2C(=O)O[C@@H](c3ccccc3)[C@@H](c3ccccc3)N2[C@@H](c2ccc(OCCO)cc2)[C@]12C(=O)Nc1ccc(C#Cc3ccc(OC)cc3)cc12,1.02,-2.18,0.699,0.573,0.787,0.104,0.465,-0.403,1.1,1.71
C=C(C(=O)CC[C@@H](OC(=O)c1ccccc1-c1ccccc1C(=O)O)c1cccc(OCCO)c1)C(C)C,-0.635,-3.06,0.706,-0.367,-0.692,-0.129,-0.0396,-0.248,3.26,-0.11
CCOC(=O)C[C@H]1[C@H](OC(=O)c2ccc(-c3ccccc3)cc2)[C@@H](NC(=O)C2CCCCC2)c2cc(OCCCO)ccc2N1C(=O)Cc1ccc(OC)cc1,0.612,-1.57,0.4,1.07,0.881,-0.0523,-0.571,-0.638,0.527,0.333
CN1C(=O)C2C=CC(C(O)c3ccc(I)cc3)N(N(c3ccccc3)c3ccccc3)C2C1=O (stereo not given),-0.802,-1.55,-0.953,0.95,-0.0638,-0.0735,0.0469,0.878,-0.119,0.98
CO[C@H]1O[C@H](CO)[C@@H](OC(=O)CCc2ccccc2)[C@@H]2OC(=O)[C@@H](Cc3ccc4ccccc4c3)C/C=C/C[C@H](Cc3ccc4ccccc4c3)C(=O)O[C@@H]12,0.349,0.228,-0.817,-0.452,-0.119,-0.202,-0.0709,-0.266,-0.0222,1.33
CCN1C(=O)C2CC(=O)C3C(CN(S(=O)(=O)c4ccc(C)cc4)C3c3ccc(C)cc3)C2C1=O (stereo not given),-1.69,-2.44,0.015,1.85,0.495,-0.0269,0.749,0.685,1.08,-0.344
CC(C)c1ccc(NN2C(C(O)C3=C[C@H]4C[C@@H](C3)C4(C)C)C=CC3C(=O)N(c4ccccc4)C(=O)C32)cc1 (stereo not given in full),0.796,-0.637,0.368,2.46,0.977,0.0403,0.907,2.06,1.54,1.64
COc1c(C)cc(-c2nc(-c3ccccc3)c3c(c2C)CO[Si]3(C(C)C)C(C)C)cc1C,0.0725,-0.77,0.513,0.0032,0.154,-0.0478,-0.0769,0.239,-0.0032,-0.0073
COc1ccc([Si](C)(C)[C@H]2[C@H](CC(=O)N(CCO)Cc3ccccc3)O[C@@]3(C(=O)N(Cc4ccc(N5C(=O)c6cccc7cccc5c67)cc4)c4ccccc43)[C@@H]2C)cc1,1.28,-3.78,0.544,0.605,0.103,0.0495,0.19,0.945,0.869,0.753
COc1ccc(C(O)C2C=CC3C(=O)N(C)C(=O)C3N2Nc2ccccc2)cc1 (stereo not given),1.22,-1.14,-0.132,0.675,0.283,0.0792,0.462,1.76,0.916,1.38
COc1cc(CO)cc(I)c1O[C@H]1C=C(C(=O)NCCO)C[C@@H](N(CCN2CCOCC2)C(=O)C2CCCO2)[C@@H]1O (stereo not given in full),0.35,0.109,0.445,-0.292,-0.671,-0.0606,-0.0769,-0.248,0.11,-0.197
COCCOC(=O)N1C(=O)[C@@]2(c3cc(C#CCCO)ccc31)[C@H](c1ccc(O)cc1)N1[C@H](c3ccccc3)[C@H](c3ccccc3)OC(=O)[C@H]1[C@@H]2C(=O)NC[C@H](O)c1ccccc1,0.495,-1.02,0.285,0.212,0.0658,-0.027,0.204,1.05,0.981,0.367
CC(CO)N1C(=O)[C@@H]2[C@H]3C(=O)OCC=C[C@H]3OC23C=CCN(c2ccc4ccccc4c2)C(=O)[C@@H]13 (stereo not given in full),-1.55,-0.418,-2.64,-0.505,0.0117,-0.174,-0.0035,0.474,-1.14,-0.674
COC(=O)C1(CC(C)C)C=C2C(=C(C)C(=O)C2C)CN1 (stereo not given),-0.412,-1.01,-0.253,0.0595,0.89,0.432,1.79,0.825,0.653,0.096
C=C(C(=O)CC[C@@H](OC(=O)c1ccccc1-c1ccccc1C(=O)O)c1ccc(CO)o1)C(C)C,0.476,-1.53,0.367,-0.236,-0.86,-0.118,-0.349,-0.295,1.27,0.101
COc1cc(Cc2cc3c(c(CCc4ccccc4)n2)[Si](C(C)C)(C(C)C)O[C@H]3c2ccccc2)cc(OC)c1OC,-1.18,-2.37,0.151,-0.448,-0.425,-0.0107,-0.138,-0.0827,0.415,0.537

Structure (SMILES),composite z-score [1],z-score [2],composite z-score [3],composite z-score [4],composite z-score [5],composite z-score [6],composite z-score [7],composite z-score [8],composite z-score [9],composite z-score [10]
COC(=O)[C@@]1(Cc2ccccc2)[C@H]2c3cc(C(=O)N(C)C)n(Cc4ccc(Cl)c(C(F)(F)F)c4)c3C[C@H]2CN1C(=O)c1ccccc1,1.37,-2.61,0.533,1.49,1.06,0.315,1.24,1.91,0.636,0.995
COc1c(C)cc(-c2cc3c(c(CCc4ccccc4)n2)[Si](C(C)C)(C(C)C)O[C@H]3c2ccccc2)cc1C,-0.52,-3.84,-0.124,0.261,0.502,0.0136,0.0008,0.0225,-0.445,-0.176
COC(=O)C(CC#Cc1ccc2c(c1)[C@]1(C(=O)N2)[C@H](C(N)=O)[C@H]2C(=O)O[C@H](c3ccccc3)[C@H](c3ccccc3)N2[C@@H]1c1ccccc1OCCO)C(=O)OC,1.47,-3.34,0.205,0.534,0.237,-0.0721,-0.291,-0.0604,1.87,1.19
C=CC[C@H](O)c1ccc(O)c2ccccc12,0.7,-2.04,0.685,-0.536,-1.32,-0.0521,0.151,-0.158,0.655,1.23
Cc1ccc(S(=O)(=O)N2[C@@H](c3ccccc3)C(C(=O)O)=CC[C@H]2c2ccc(F)cc2)cc1,1.46,-0.547,-1.25,-0.599,-0.388,0.108,-0.291,0.325,1.94,1.18
C=CCOC(=O)[C@@H]1[C@H]2C(=O)O[C@H](c3ccccc3)[C@H](c3ccccc3)N2[C@H](c2ccc(OCCOC(=O)[C@@H]3C[C@@H]4C(=O)N[C@@H](CC(C)C)C(=O)N4[C@@H]3c3ccc(O)cc3)cc2)[C@@]12C(=O)Nc1ccc(I)cc12,1.39,-0.432,1.26,0.751,0.289,-0.263,-0.0793,1.12,-0.107,1.44
C=C(C(=O)CC[C@@H](OC(=O)c1cccnc1)c1cccc(OCCO)c1)C(C)C,-0.501,-2.12,0.415,-0.323,-1.4,-0.0405,-0.123,-0.0784,0.534,0.316
[N-]=[N+]=NCc1ccccc1[C@H]1OC(c2ccc(OCCCO)cc2)=N[C@@]1(CCS(=O)(=O)c1ccccc1)C(=O)O,0.746,-1.98,-0.266,0.461,-0.331,-0.15,-0.156,-0.246,0.703,-0.553
CC[C@H]1C2=C3C(CC[C@H]4C(OCc5ccc(F)cc5C(F)(F)F)OC[C@](C)([C@@H]34)N(C(=O)OC(C)(C)C)C2)C(COC(C)=O)C1COC(C)=O (stereo not given in full),1.35,-0.567,-0.747,1.97,1.15,0.24,1.15,-0.313,0.0366,0.729
[N-]=[N+]=NCc1ccccc1C[C@@]1(C(=O)NCCN2CCOCC2)N=C(c2ccc(OCCCO)cc2)O[C@@H]1c1ccccc1,1.39,-2.6,-0.58,1.26,0.683,0.0391,0.358,0.35,1.06,1.19
O=C1NC(=O)C2C1C=CC(C(O)C(O)CO)N2Nc1ccccn1 (stereo not given),0.492,0.538,0.322,0.339,-0.635,0.0502,-0.0035,-0.201,0.0465,0.315
COC(=O)C(CC#Cc1ccc2c(c1)[C@]1(C(=O)N2)[C@H](c2ccccc2OCCO)N2[C@H](c3ccccc3)[C@H](c3ccccc3)OC(=O)[C@H]2[C@@H]1C(=O)N1CCN(c2ncccn2)CC1)C(=O)OC,1.37,-2.63,0.595,0.999,-0.154,-0.152,0.178,-0.158,0.664,0.876
C[N+](C)(C)CCCC[C@@H]1NC(=O)[C@H]2C[C@@H](C(=O)NCCCCCN)[C@@H](c3ccc(O)cc3)N2C1=O,-0.0195,0.493,1.34,1.67,0.631,-0.0403,-0.0886,0.177,1.52,2.54
C=CC[C@]1(C(N)=O)N=C(c2ccc(OCCCO)cc2)O[C@H]1c1ccccc1N=[N+]=[N-],0.811,0.304,0.0562,0.85,0.0151,0.0317,0.0611,-0.153,1.29,1.71
O=C1C2C=CC(C(O)C3CC=CCC3)N(Nc3ccc([N+](=O)[O-])cc3)C2C(=O)N1c1ccccc1 (stereo not given),0.34,0.276,0.485,1.76,-0.0685,0.22,0.262,1.39,1.75,1.87
